Measurements taken from PubChem BioAssay (Tox21).
Unmarked numbers belong to inactive results. Inconclusive results are not listed. Where a call stands in place of a potency, no number is given. Active and inactive are the calls of the source. Calls come from the whole dose curve; as a rule, active = well fitted curve in the direction sought with a large enough effect in the repeat runs; inconclusive = weak or mixed curves; inactive = no such curve, though single readings can be large; an effect the other way counts as inactive or inconclusive.

Assays:
[1] = Caspase-3/7 induction in HepG2 cells by small molecules, qHTS assay (AID 1346978); note: nearly all actives have a fitted effect of over 15% in size
Outline: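 Wild-type HepG2 cells (2,000/well) were settled 5 h at 37 C, 5% CO2, then exposed to compounds in DMSO for 17 h. Caspase-3/7 activity was read by luminescence 30 min after adding Caspase-Glo 3/7 reagent at room temperature.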

[2] = Caspase-3/7 induction in CHO-K1 cells by small molecules, qHTS assay (AID 1346980); note: nearly all actives have a fitted effect of over 15% in size
Outline: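 Wild-type cells were seeded at 1,500 per well and settled 5 hr at 37 C, 5% CO2, then exposed to DMSO-dissolved compounds for 17 hr. Caspase-Glo 3/7 reagent was added, and luminescence was read after 30min at room temperature.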

[3] = Caspase-3/7 induction in HepG2 cells by small molecules, qHTS cell viability counter screen (AID 1346981); note: nearly all actives have a fitted effect of over 30% in size; note: potency is the fitted concentration of half-maximal effect
Outline: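 Counter screen for cytotoxicity: HepG2 exposed 16 hr to compounds, then CellTiter-Fluor viability signal (fluorescence, 1 hr reagent incubation).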

[4] = target: Nuclear receptor subfamily 1 group I member 2 (Homo sapiens) (UniProt O75469); experiment: Human pregnane X receptor (PXR) small molecule agonists, qHTS assay (AID 1346982); note: nearly all actives have a fitted effect of over 35% in size; note: potency is the fitted concentration of half-maximal effect
Outline: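 Luminescence (ONE-Glo, 30 min RT) after 24 hr compound exposure of PXR-Luc HepG2 cells; cells rested 5 hr post-plating in 5% charcoal-stripped FBS medium.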

[5] = target: Cytochrome P450 2D6 (Homo sapiens) (UniProt P10635); experiment: Cytochrome P450 Family 2 Subfamily D Member 6 (CYP2D6) small molecule antagonists: luciferase reporter qHTS assay (AID 1671196); note: nearly all actives have a fitted effect of over 50% in size; note: potency is the fitted concentration of half-maximal effect
Outline: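 Inhibition of CYP2D6 was gauged by loss of luminescence, since light produced tracks the luciferin generated from a proluciferin substrate. A 10 min room-temperature preincubation preceded 1 h NADPH-supported turnover.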

[6] = target: Cytochrome P450 2C19 (Homo sapiens) (UniProt P33261); experiment: Cytochrome P450 Family 2 Subfamily C Member 19 (CYP2C19) small molecule antagonists: luciferase reporter qHTS assay (AID 1671197); note: nearly all actives have a fitted effect of over 65% in size; note: potency is the fitted concentration of half-maximal effect
Outline: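 Compounds were tested on CYP2C19 activity via proluciferin conversion to luciferin. The 37C, 1 h reaction followed NADPH addition; detection reagent stopped it.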

[7] = target: Cytochrome P450 2C9 (Homo sapiens) (UniProt P11712); experiment: Cytochrome P450 Family 2 Subfamily C Member 9 (CYP2C9) small molecule antagonists: luciferase reporter qHTS assay (AID 1671198); note: nearly all actives have a fitted effect of over 50% in size; note: potency is the fitted concentration of half-maximal effect
Outline: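 CYP2C9 activity was measured with a P450-Glo proluciferin substrate. Enzyme–substrate mix was held with compound for 10 min at room temperature, then NADPH regeneration solution was added for 1 h at 37C. Luciferin product was read as luminescence.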

[8] = target: Cytochrome P450 1A2 (Homo sapiens) (UniProt P05177); experiment: Cytochrome P450 Family 1 Subfamily A Member 2 (CYP1A2) small molecule antagonists: luciferase reporter qHTS assay (AID 1671199); note: nearly all actives have a fitted effect of over 50% in size; note: potency is the fitted concentration of half-maximal effect
Outline: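 Signal from luciferin formed by CYP1A2 from a proluciferin substrate is read as luminescence, expressed in relative luminescence units. Compounds sit with enzyme 10 min, NADPH-driven reaction runs 1 h, all at room temperature.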

[9] = target: Voltage-gated inwardly rectifying potassium channel KCNH2 (Homo sapiens) (UniProt Q12809); experiment: Human Ether-a-go-go-Related Gene (hERG) channel small molecule antagonists: fluorescence cell-based qHTS assay (AID 1671200); note: nearly all actives have a fitted effect of over 50% in size; note: potency is the fitted concentration of half-maximal effect
Outline: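 Kinetic two-minute fluorescence traces, sampled at 1 s, were collected following thallium stimulus of U2OS cells (1000 per well) that had been cultured overnight at 37 C and loaded with FluxOR II.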

[10] = Human pregnane X receptor (PXR) small molecule agonists, qHTS cell viability counter screen (AID 1346977); note: nearly all actives have a fitted effect of over 50% in size; note: potency is the fitted concentration of half-maximal effect
Outline: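 Tox21 qHTS format; PXR-Luc HepG2, 2,000/well, charcoal-stripped FBS 5%. Cpd exposure 24hr. Read: CellTiter-Fluor fluorescence, multiplexed with luciferase.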

[11] = target: Cytochrome P450 3A4 (Homo sapiens) (UniProt P08684); experiment: Cytochrome P450 Family 3 Subfamily A Member 4 (CYP3A4) small molecule antagonists: luciferase reporter qHTS assay (AID 1671201); note: nearly all actives have a fitted effect of over 50% in size; note: potency is the fitted concentration of half-maximal effect
Outline: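 Proluciferin-to-luciferin conversion by CYP3A4, NADPH-regenerated, 1 h RT; luminescence read as RLU. Ketoconazole as control.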

[12] = target: Nuclear receptor subfamily 1 group I member 2 (Homo sapiens) (UniProt O75469); experiment: CYP3A4 induction through human pregnane X receptor (PXR) by small molecules, qHTS assay (AID 1346984); note: nearly all actives have a fitted effect of over 40% in size
Outline: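 DPX-2 reporter cells; 24h cpd, 37C; Luciferin-IPA 3uM final x3h; One-Glo 30 min RT; lumi read.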

[13] = target: Nuclear receptor subfamily 1 group I member 2 (Homo sapiens) (UniProt O75469); experiment: Human pregnane X receptor (PXR) activation by small molecules, qHTS assay (AID 1346985); note: nearly all actives have a fitted effect of over 40% in size; note: potency is the fitted concentration of half-maximal effect
Outline: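 DPX-2 cells (HepG2 co-transfected with a PXR response element and a CYP3A4-promoter luciferase construct) were seeded at 2,000 per well, rested 5 hr at 37C, then exposed to DMSO-dissolved compounds for 24 hr. Activation was read as luciferase luminescence.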

[14] = target: Nuclear receptor subfamily 1 group I member 2 (Rattus norvegicus) (UniProt Q9R1A7); experiment: Rat pregnane X receptor (rPXR) activation by small molecules, qHTS assay (AID 1346983); settings: rPXR luciferase reporter cells, One-Glo luminescence, 24 h; max activation: active compounds read high; note: nearly all actives have a fitted effect of over 20% in size
Outline: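 Cell-based rPXR luciferase reporter assay, 2,000 cells per well, rested 5hr at 37 C before compound addition in DMSO, then 24 hr at 37 C. One-Glo reagent was added and luminescence read after 30 min at room temperature.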

[15] = Caspase-3/7 induction in CHO-K1 cells by small molecules, qHTS cell viability counter screen (AID 1346979); note: nearly all actives have a fitted effect of over 35% in size; note: potency is the fitted concentration of half-maximal effect
Outline: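 CellTiter-Fluor viability check, qHTS format: wild-type CHO-K1, 16hr compound treatment, 1hr reagent incubation, fluorescence read.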

Sequence of Cytochrome P450 1A2 (Homo sapiens) (P05177 whole entry, looked up): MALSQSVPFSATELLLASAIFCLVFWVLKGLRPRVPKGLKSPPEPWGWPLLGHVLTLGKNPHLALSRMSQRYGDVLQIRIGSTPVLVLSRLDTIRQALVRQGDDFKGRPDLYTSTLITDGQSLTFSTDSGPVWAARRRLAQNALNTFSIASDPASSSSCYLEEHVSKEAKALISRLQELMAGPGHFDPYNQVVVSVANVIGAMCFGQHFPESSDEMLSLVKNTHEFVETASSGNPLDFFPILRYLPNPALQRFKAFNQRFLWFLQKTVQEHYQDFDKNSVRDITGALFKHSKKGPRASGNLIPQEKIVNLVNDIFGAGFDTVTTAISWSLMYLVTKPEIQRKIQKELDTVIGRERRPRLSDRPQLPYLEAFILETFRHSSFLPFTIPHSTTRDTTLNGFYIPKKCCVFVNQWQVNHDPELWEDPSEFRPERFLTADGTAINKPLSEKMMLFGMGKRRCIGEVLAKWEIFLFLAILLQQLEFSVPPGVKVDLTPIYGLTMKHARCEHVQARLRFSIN
Sequence of Cytochrome P450 3A4 (Homo sapiens) (P08684 whole entry, looked up): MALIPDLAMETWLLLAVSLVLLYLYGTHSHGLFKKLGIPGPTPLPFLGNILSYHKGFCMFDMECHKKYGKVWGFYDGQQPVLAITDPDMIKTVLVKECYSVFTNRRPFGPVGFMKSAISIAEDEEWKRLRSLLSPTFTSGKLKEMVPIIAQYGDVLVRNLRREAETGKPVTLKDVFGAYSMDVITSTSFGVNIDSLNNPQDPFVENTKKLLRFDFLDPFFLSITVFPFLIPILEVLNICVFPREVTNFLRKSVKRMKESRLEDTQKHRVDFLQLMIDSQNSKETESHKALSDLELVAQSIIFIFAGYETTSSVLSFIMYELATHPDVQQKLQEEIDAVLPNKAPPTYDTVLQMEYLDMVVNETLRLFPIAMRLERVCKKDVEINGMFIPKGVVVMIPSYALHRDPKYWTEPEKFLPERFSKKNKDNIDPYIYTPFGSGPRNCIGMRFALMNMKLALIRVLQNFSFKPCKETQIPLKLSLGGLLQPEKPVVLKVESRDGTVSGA
Sequence of Cytochrome P450 2D6 (Homo sapiens) (P10635 whole entry, looked up): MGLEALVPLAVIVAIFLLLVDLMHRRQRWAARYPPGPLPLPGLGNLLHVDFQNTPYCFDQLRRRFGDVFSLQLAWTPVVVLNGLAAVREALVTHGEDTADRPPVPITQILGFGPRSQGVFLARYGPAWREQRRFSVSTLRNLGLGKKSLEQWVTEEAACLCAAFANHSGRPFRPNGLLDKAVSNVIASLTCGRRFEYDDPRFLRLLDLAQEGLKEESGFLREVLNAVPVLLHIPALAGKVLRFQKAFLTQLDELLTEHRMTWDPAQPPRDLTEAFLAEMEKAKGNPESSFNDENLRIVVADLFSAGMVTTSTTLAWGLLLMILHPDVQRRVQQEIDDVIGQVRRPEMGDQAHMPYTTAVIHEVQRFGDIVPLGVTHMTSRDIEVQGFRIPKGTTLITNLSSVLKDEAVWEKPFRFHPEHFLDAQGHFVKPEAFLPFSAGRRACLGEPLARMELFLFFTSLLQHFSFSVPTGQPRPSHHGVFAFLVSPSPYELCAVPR
Sequence of Voltage-gated inwardly rectifying potassium channel KCNH2 (Homo sapiens) (Q12809 whole entry, looked up): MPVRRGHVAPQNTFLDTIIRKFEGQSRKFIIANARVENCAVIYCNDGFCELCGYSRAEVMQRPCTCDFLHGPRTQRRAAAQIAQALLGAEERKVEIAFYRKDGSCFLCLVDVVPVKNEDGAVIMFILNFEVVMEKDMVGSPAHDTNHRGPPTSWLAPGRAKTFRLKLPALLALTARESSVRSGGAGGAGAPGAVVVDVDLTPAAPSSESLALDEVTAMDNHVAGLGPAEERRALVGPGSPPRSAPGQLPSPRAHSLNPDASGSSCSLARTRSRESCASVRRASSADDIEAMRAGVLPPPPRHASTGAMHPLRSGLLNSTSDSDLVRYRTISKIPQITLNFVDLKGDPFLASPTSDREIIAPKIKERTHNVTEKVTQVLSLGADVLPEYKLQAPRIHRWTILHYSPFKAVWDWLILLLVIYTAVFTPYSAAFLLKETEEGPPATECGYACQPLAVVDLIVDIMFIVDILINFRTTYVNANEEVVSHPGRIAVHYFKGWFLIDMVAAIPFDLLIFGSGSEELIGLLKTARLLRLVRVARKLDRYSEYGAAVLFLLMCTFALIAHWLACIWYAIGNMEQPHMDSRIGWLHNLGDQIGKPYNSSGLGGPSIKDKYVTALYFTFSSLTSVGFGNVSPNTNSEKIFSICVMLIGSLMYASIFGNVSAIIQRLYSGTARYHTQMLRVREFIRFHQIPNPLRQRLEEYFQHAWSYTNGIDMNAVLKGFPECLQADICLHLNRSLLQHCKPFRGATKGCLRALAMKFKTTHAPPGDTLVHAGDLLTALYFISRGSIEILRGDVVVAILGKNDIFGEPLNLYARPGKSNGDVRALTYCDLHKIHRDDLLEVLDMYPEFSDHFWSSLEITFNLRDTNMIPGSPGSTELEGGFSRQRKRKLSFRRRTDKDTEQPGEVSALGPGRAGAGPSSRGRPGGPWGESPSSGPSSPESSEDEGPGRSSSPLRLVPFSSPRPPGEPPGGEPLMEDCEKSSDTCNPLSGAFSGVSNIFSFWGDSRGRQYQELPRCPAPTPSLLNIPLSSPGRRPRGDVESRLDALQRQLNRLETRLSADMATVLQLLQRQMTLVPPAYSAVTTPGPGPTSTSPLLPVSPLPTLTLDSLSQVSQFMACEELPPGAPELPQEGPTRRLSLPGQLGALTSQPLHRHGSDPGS
Sequence of Cytochrome P450 2C19 (Homo sapiens) (P33261 whole entry, looked up): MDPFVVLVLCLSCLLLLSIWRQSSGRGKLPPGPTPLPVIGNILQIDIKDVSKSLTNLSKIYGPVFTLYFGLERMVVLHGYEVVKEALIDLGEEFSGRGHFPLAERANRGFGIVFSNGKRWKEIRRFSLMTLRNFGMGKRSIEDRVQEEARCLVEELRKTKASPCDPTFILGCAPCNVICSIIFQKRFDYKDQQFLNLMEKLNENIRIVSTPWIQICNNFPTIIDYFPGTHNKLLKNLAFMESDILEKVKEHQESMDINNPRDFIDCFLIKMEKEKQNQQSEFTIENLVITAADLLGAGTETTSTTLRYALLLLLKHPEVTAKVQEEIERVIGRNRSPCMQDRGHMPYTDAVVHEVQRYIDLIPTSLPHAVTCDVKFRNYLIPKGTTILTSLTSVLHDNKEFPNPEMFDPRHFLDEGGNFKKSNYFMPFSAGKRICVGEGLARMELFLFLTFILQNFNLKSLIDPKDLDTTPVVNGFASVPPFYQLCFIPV
Sequence of Cytochrome P450 2C9 (Homo sapiens) (P11712 whole entry, looked up): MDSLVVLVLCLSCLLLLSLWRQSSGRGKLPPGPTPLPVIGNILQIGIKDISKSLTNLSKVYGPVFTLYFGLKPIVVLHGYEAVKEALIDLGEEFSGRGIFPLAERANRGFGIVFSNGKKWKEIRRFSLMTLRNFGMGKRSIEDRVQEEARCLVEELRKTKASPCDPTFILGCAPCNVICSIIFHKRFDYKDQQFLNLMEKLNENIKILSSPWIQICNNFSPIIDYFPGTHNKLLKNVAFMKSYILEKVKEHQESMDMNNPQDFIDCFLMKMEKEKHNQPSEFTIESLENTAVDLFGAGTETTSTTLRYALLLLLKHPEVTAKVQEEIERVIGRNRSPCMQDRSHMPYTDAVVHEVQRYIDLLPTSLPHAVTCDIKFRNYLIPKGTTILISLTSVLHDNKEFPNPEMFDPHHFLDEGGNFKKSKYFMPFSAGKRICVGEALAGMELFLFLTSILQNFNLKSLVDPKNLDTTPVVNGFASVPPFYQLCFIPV
Sequence of Nuclear receptor subfamily 1 group I member 2 (Rattus norvegicus) (Q9R1A7 whole entry, looked up): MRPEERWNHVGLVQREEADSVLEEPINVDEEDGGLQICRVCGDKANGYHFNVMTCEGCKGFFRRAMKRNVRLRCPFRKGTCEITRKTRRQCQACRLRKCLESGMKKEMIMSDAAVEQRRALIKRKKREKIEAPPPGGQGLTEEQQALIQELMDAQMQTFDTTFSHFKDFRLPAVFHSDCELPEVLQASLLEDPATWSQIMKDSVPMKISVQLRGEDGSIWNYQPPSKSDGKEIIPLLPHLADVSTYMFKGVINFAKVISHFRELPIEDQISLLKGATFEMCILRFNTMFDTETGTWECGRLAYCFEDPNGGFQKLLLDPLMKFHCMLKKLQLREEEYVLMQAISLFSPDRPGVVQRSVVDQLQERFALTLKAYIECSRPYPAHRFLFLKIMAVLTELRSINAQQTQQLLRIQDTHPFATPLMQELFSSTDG

SMILES	Potency [1]	Potency [2]	Potency [3]	Potency [4]	Potency [5]	Potency [6]	Potency [7]	Potency [8]	Potency [9]	Potency [10]	Potency [11]	Potency [12]	Potency [13]	max activation [14] [%]	Potency [15]
C/C(=C(/OCCOc1ccc(Cl)cc1)c1ccc(Cl)cc1Cl)n1ccnc1	inactive	inactive	inactive	10.6 µM (active)	1.55 µM (active)	0.776 µM (active)	0.871 µM (active)	2.29 µM (active)	6.74 µM (active)						
CC(C)(C)C1CCC(CC2=C(O)c3ccccc3C(=O)C2=O)CC1 (stereo not drawn)		inactive	11.9 µM (active)	29.8 µM (active)	inactive	inactive	1.95 µM (active)	inactive		10.6 µM (active)	inactive				
CCCCCCCCOc1ccccc1C(=O)Nc1ccc(C(=O)OCC[N+](C)(CC)CC)cc1		inactive		inactive	38.9 µM (active)	3.89 µM (active)	4.36 µM (active)	inactive		inactive		inactive	inactive		
Cc1ccc(O)c2ncccc12		inactive	inactive	3.35 µM (active)	inactive	inactive		15.5 µM (active)		5.96 µM (active)	inactive	inactive	inactive		
COc1ccc(-c2ccc3cc(C(=O)O)ccc3c2)cc1C12CC3CC(CC(C3)C1)C2		inactive	inactive	inactive		inactive	inactive	inactive	inactive	inactive	inactive	inactive	inactive	-8.07	
Cn1cc(C(=O)[C@@H]2CCc3nc[nH]c3C2)c2ccccc21	inactive	inactive		inactive	17.4 µM (active)	8.71 µM (active)	inactive	17.4 µM (active)				inactive	inactive	-0.66	inactive
COC(=O)C1=C(C)NC(C)=C(C(=O)OCC(C)C)C1c1ccccc1[N+](=O)[O-] (stereo not drawn)		inactive								61.1 µM (active)					
O=CC=C(c1ccccc1)c1ccccc1	inactive			69.1 µM (active)		18 µM (active)		20.2 µM (active)	39.2 µM (active)		inactive				54.9 µM (active)
Oc1c(Cl)cc(Cl)c2cccnc12	inactive	inactive	inactive	26.6 µM (active)					inactive				28.2 µM (active)		
c1cc(C(c2ccc(OCC3CO3)cc2)c2ccc(OCC3CO3)cc2)ccc1OCC1CO1 (stereo not drawn)	inactive			27.3 µM (active)	inactive	56.4 µM (active)		inactive	inactive		7.96 µM (active)				61.1 µM (active)
